Compounds with a hit are over-represented: about 2.3% of the library has one in this group of screens.
ELG1 DNA repair = blocks ELG1-dependent DNA repair in HEK293T cells; HEK293T ELG1-luciferase reporter, luminescence, 16 h; DNA damage induced by 5-fluorouridine; Potency, µM (top dose mostly 46.1 µM), actives largely listed as inhibitors; 2.3% of 330,000 active; AID 504467; further: nearly all actives have a fitted effect of over 55% in size
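Reporter activity after DNA damage by 5-fluorouridine is monitored. Compound-treated cells incubate 16 hr at 37 °C, then ONE-Glo is added for 30 min before luminescence reading.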
TRPV1 agonist = human TRPV1 agonism; Q8NER1; TRPV1-expressing cells, Fluo-8 calcium influx, agonist mode; activation, % at 8.33 µM; 0.19% of 320,000 active; in the data active means activation above about 80%; inconclusive means between about 30% and that limit
Target sequence (Q8NER1 whole entry, looked up): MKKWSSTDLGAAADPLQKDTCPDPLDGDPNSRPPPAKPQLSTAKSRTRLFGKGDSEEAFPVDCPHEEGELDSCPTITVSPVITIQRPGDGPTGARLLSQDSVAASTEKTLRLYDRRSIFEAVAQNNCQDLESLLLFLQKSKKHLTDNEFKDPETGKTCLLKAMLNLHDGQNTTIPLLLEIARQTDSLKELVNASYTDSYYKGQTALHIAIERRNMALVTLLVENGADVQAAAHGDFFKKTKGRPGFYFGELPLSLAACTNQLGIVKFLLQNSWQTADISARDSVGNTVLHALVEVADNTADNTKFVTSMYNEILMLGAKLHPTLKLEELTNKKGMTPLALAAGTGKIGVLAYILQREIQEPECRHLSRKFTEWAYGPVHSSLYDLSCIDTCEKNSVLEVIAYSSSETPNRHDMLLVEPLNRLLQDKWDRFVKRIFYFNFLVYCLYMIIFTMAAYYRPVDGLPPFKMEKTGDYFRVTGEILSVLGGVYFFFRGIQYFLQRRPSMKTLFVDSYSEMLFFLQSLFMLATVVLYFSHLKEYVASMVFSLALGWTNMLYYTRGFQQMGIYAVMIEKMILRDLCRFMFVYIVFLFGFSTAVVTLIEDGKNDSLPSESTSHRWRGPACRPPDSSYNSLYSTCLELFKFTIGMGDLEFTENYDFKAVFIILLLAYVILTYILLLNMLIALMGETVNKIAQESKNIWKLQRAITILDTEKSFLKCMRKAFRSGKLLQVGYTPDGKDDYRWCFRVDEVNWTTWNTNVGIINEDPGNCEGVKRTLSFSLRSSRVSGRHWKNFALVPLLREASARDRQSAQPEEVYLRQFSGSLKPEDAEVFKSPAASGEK
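Cells expressing TRPV1 were dye-loaded with Fluo-8 and read kinetically: 10 s baseline, 3 min after compound (agonist portion), then 2 min after EC20 capsaicin (allosteric enhancer portion). Calcium-bound dye fluorescence at 480/520 nm.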
Giardia killer = kills Giardia lamblia; Giardia lamblia trophozoite viability; activity change, % at 7.66 µM, hits read low; 0.15% of 340,000 active; AID 540267; in the data active means activity change below about -80%; inconclusive means between about -30% and that limit;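 further: parasites exposed to compound for two days anaerobically before the ATP read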
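ATP-content bioluminescence gauges trophozoite survival. Cells (100/well) receive compound and incubate anaerobically for 48 hrs at 37 deg C; detection reagent follows for 15-30 min at room temperature.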
FUS yeast rescue = suppressors of FUS proteinopathy in yeast | S. cerevisiae FUS-expressing, growth rescue, OD600, 24 h | Potency, µM (titrated, usually from 76.6 µM), hits mostly activators | 0.24% of 390,000 active | AID 1347120; further: nearly all actives have a fitted effect of over 55% in size
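Quantitative HTS measuring growth restoration of FUS-toxic yeast. Galactose-induced cells (OD 0.005) were exposed 24hr at 30C to compounds at several concentrations, then absorbance at 600 nm was recorded.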
TRPV1 potentiator = human TRPV1 potentiation. AID 540277. potentiation, % at 8.33 µM. TRPV1-expressing cells, Fluo-8 calcium influx, capsaicin EC20 potentiation. 0.02% of 320,000 active. Q8NER1; in the data active means potentiation above about 80%; inconclusive means between about 30% and that limit
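Cells expressing TRPV1 were dye-loaded with Fluo-8 and read kinetically: 10 s baseline, 3 min after compound (agonist portion), then 2 min after EC20 capsaicin (allosteric enhancer portion). Calcium-bound dye fluorescence at 480/520 nm.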
Numbers stand for hits; . = inactive; ? = inconclusive; / = not tested or not shown. Unless noted, the call rests on the fitted dose curve; in most records, active means well fitted curve in the direction sought with a large enough effect; inconclusive means small, poorly fitted or top-dose-only effect, or another doubt; inactive means no such curve, though single readings can be large; an effect the other way counts as inactive or inconclusive.

SMILES	ELG1 DNA repair	TRPV1 agonist	Giardia killer	FUS yeast rescue	TRPV1 potentiator
Cc1ccc(-c2nc(NC(=O)c3nn(C)cc3[N+](=O)[O-])sc2C)cc1	16µM	.	?	?	.
COc1ccccc1NC(=O)Cn1nnc(C(=O)Nc2ccccc2Br)c1N	/	/	/	.	/
C[C@H]1CN([C@@H](C)CO)S(=O)(=O)c2ccc(Br)cc2O[C@@H]1CN(C)C(=O)C1CCOCC1	/	/	/	.	/
O=C1CSC(c2cn(-c3ccccc3)nc2-c2cc3ccccc3oc2=O)N1Cc1ccccc1 (stereo not drawn)	21µM	.	.	.	.
Cc1csc(NC(=O)c2ccc(S(=O)(=O)N(C)c3ccccc3)cc2)n1	23.1µM	.	.	.	.
O=C(c1ccc2c(c1)N(Cc1ccc(Cl)cc1)C(=O)c1ccccc1S2(=O)=O)N1CCCC1	/	/	/	31.6µM	/
Cc1ccc(S(=O)(=O)c2cn(CC(=O)Nc3ccccc3)c3cc4c(cc3c2=O)OCO4)cc1	/	/	/	.	/
CC(=O)c1ccc(N2CCN(C(=S)Nc3ccc(Oc4ccccc4)cc3)CC2)cc1	5.8µM	?	.	.	.
Cn1c(SCC(=O)N/N=C/c2cc([N+](=O)[O-])ccc2O)nnc1-c1ccccc1	9.2µM	.	.	.	?
Cc1ccccc1NS(=O)(=O)c1ccc2[nH]c3c(c2c1)CCCCC3	/	/	/	35µM	/
CCOC(=O)c1c(-c2ccc(Br)cc2)csc1NC(=O)c1ccc(C(C)(C)C)cc1	/	/	/	.	/
O=C(CN1CCN(c2ccccn2)CC1)Nc1ccc([N+](=O)[O-])cc1C(=O)Nc1ccccc1F	11.6µM	.	.	/	.
COc1ccc(CN2CN3Cc4cc(OC)ccc4C3CS2(=O)=O)cc1 (stereo not drawn)	/	/	/	.	/
CC(C)(C)CNC(=O)c1cccc2c1C(=O)c1ccc(N3CCCC3)cc1S2(=O)=O	16µM	/	.	.	/
Cc1ccccc1-c1noc(-c2cccnc2N2CCN(c3ccccc3)CC2)n1	/	/	/	.	/
Cc1ccc2nc(N(CCCN(C)C)C(=O)c3ccc(S(=O)(=O)N4CCc5ccccc5C4)cc3)sc2c1	.	.	.	?	.
Cc1ccc(-c2nnc3ccccc3c2C(=O)Nc2ccc(C)c(F)c2)cc1	/	/	/	.	/
CSc1ccc(CCNC(=O)C2CCCN(c3ncnc4c3nc3n4CCCCC3)C2)cc1 (stereo not drawn)	8.2µM	.	.	.	.
CC(=O)c1c(C)[nH]c(C(=O)CN2CCN(S(=O)(=O)c3ccc(C(C)C)cc3)CC2)c1C	?	.	.	.	.
COc1ccc(Cc2noc(CN3CCCC(C(=O)c4cccs4)C3)n2)cc1OC (stereo not drawn)	18µM	?	.	.	.
COc1ccc(-n2cnc3cc(NCc4ccccn4)ccc32)cc1	?	.	.	.	.
CC(C)NC(=O)c1nn(C)c2c1CS(=O)(=O)c1ccccc1-2	/	/	/	.	/
CC1CCC/C=C/C(=O)c2c(O)cc(O)cc2CC(=O)O1 (stereo not drawn)	8.2µM	.	.	.	.
O=C(C1CCCN(S(=O)(=O)c2ccc(Br)s2)C1)N1CCN(c2ccccc2)CC1 (stereo not drawn)	14.6µM	.	.	?	?
O=C(Nc1ccc(S(=O)(=O)N(Cc2ccccc2)c2ccccc2)cc1)c1ccc([N+](=O)[O-])cc1	/	/	/	.	/
SMILES	ELG1 DNA repair	TRPV1 agonist	Giardia killer	FUS yeast rescue	TRPV1 potentiator
C[C@H](CO)N1C[C@H](C)[C@@H](CN(C)S(=O)(=O)c2ccc(F)cc2)Oc2c(NC(=O)NC3CCCCC3)cccc2C1=O	?	/	.	.	/
CC1(C)Oc2ccc(C(=O)NC3CCCC3)cc2NC1=O	/	/	/	.	/
O=C(NCc1ccccc1)c1cnc(N2CCCCC2)c2ccccc12	/	/	/	.	/
COc1ccc(C2C3=C(Nc4ncnn42)c2ccccc2CCC3)cc1 (stereo not drawn)	.	.	.	.	.
CC(C)C[C@H](NC(=O)c1nc[nH]c1C(=O)NC(c1ccccc1)c1ccccc1)C(=O)OC(C)(C)C	?	.	.	14µM	.
CN(c1ccccc1)S(=O)(=O)c1cccc(NC(=O)c2ccc(Cl)c([N+](=O)[O-])c2)c1	20.6µM	/	.	/	/
Cc1ccnc(NS(=O)(=O)c2ccc(Oc3ccccc3)cc2)c1	?	.	.	.	.
COc1cc([N+](=O)[O-])ccc1-c1ccc(/C=N/NC(=O)c2ccccc2O)o1	15µM	.	/	/	.
Cc1nnc2c(Nc3cccc(O)c3)nc3ccccc3n12	/	/	/	.	/
COc1ccc(NC(c2ccccc2)c2ccncc2)cc1 (stereo not drawn)	25.9µM	.	.	.	.
COc1cc(S(=O)(=O)N2CCOCC2)ccc1NC(=O)COC(=O)CC12CC3CC(CC(C3)C1)C2	18.4µM	.	.	?	.
Cc1nc(N2CCN(c3ccccn3)CC2)c2c(C)c(C(=O)Nc3ccccc3F)sc2n1	9.2µM	.	.	.	.
Cc1ccc(NC(=O)c2ccccc2NS(=O)(=O)c2ccc(Cl)s2)cc1S(=O)(=O)N1CCOCC1	23.1µM	.	.	?	.
CCCN1C(=O)c2ccccc2NC1c1ccc(OC)c(COc2ccc([N+](=O)[O-])cc2)c1 (stereo not drawn)	/	/	.	/	/
CCOc1ccc2nc(NC(=O)CSc3nc4c(c(=O)n(C)c(=O)n4C)n3C(C)C)sc2c1	9.2µM	.	.	/	.
Cc1ccc(N2CCN(C(=O)NCc3noc4ccccc34)CC2C)cc1 (stereo not drawn)	/	/	/	.	/
CCN(CC)CCSc1nnc2c3cc(F)ccc3n(CC)c2n1	/	/	/	.	/
CN(C(=O)c1cc2c(=O)oc3ccccc3c2s1)c1ccc(F)cc1	/	/	/	.	/
CCOC(=O)c1ccc(NC(=O)c2nc[nH]c2C(=O)NCCCCCNC(=O)OC(C)(C)C)cc1	16µM	.	.	?	.
COc1cccc(N2CCN(C(=O)C3CCN(S(=O)(=O)c4ccc5c(c4)CC(C)N5C(C)=O)CC3)CC2)c1 (stereo not drawn)	?	.	.	14µM	.
CCCCn1nc(C(=O)NCC(c2cccs2)N2CCOCC2)c2ccccc2c1=O (stereo not drawn)	18µM	.	.	.	.
Cc1ccc(NC(=O)C(=Cc2ccc(C(=O)O)cc2)C(=O)Nc2ccc(C)cc2C)c(C)c1	16.4µM	.	.	.	.
O=C(NCCCN1CCOCC1)c1ccc(-n2nc(C(F)(F)F)cc2-c2cccs2)cc1	15µM	.	.	.	.
COc1ccc(S(=O)(=O)N(C)C[C@@H]2Oc3c(NC(=O)Nc4ccccc4)cccc3C(=O)N([C@@H](C)CO)C[C@H]2C)cc1	/	/	/	16µM	/
O=C(Nc1ccc(Cl)cc1)C1CCCN(c2ncnc3c2nc2n3CCCCC2)C1 (stereo not drawn)	23.1µM	?	.	?	.
SMILES	ELG1 DNA repair	TRPV1 agonist	Giardia killer	FUS yeast rescue	TRPV1 potentiator
Cc1ccc(COC(=O)c2cc(S(=O)(=O)N3CCOCC3)ccc2C)cc1	23µM	.	.	.	.
c1ccc(Oc2nc(-c3ccccn3)nc3ccccc23)cc1	?	?	.	.	.
CCc1nc(Nc2ccc(F)cc2)c2oc3ccccc3c2n1	.	?	.	.	.
COc1ccc(N=Nc2nc(-c3ccccc3)c(-c3ccccc3)[nH]2)cc1	?	.	.	.	.
Cc1nc(NC(=O)c2ccccc2)sc1-c1csc(NCc2ccco2)n1	15µM	.	.	.	?
Cc1c(C(=O)NCc2cccnc2)oc2ccc(S(=O)(=O)N3CCCCC3)cc12	5.8µM	.	.	.	.
CCc1ccc2c(c1)C(=O)CCC2	/	/	.	.	/
CC(C)(C)OC(=O)C[C@H]1C/C=C\C[C@@H](CC(=O)N[C@H](CO)Cc2ccccc2)C(=O)N2CCC[C@H]2COC1=O	?	/	.	.	/

Source: PubChem (National Center for Advancing Translational Sciences (NCATS))
